Reference: the supplement of paper PMC6555819

How the values were obtained:
Assay in all cases: PBM binding z-score (relative to random genomic background probes); higher = stronger binding; sequences stand for … in GC…GCGATTGACAGCGTAGAATGAAGG
[1] = system: FXR:RXRa (NR concentration 270 nM, RXRa partner concentration 90 nM)
Summary of the method: (§1)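 Ligand-free nuclear receptor dimers were bound for 1 h to custom Agilent 4×180K protein-binding microarrays. Detection used antibodies against each partner (one per run). Binding z-scores rest on regression-normalized fluorescence, with random background probes as the reference.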

[2] = system: LXRa:RXRa (NR concentration 270 nM, RXRa partner concentration 90 nM)
Summary of the method: as §1

[3] = system: LXRa homodimer (NR concentration 270 nM)
Summary of the method: as §1

[4] = system: LXRb:RXRa (NR concentration 270 nM, RXRa partner concentration 90 nM)
Summary of the method: as §1

[5] = system: LXRb homodimer (NR concentration 270 nM)
Summary of the method: as §1

[6] = system: PPARa:RXRa (NR concentration 270 nM, RXRa partner concentration 90 nM)
Summary of the method: as §1

[7] = system: PPARg:RXRa (NR concentration 180 nM, RXRa partner concentration 90 nM)
Summary of the method: as §1

[8] = system: PPARg:RXRa 270nM:90nM, anti-RXR (NR concentration 270 nM, RXRa partner concentration 90 nM)
Summary of the method: as §1

[9] = system: PPARg:RXRa 30nM:10nM, anti-RXR (NR concentration 30 nM, RXRa partner concentration 10 nM)
Summary of the method: as §1

[10] = system: PPARg:RXRa 90nM:30nM, anti-RXR (NR concentration 90 nM, RXRa partner concentration 30 nM)
Summary of the method: as §1

Sequence	PBM binding z-score [1]	PBM binding z-score [2]	PBM binding z-score [3]	PBM binding z-score [4]	PBM binding z-score [5]	PBM binding z-score [6]	PBM binding z-score [7]	PBM binding z-score [8]	PBM binding z-score [9]	PBM binding z-score [10]
CCTGCTAGGTCAATGGGCAGCTAAAGCAGCTCGC	1.94	1.62	-0.481	0.861	-0.588	2.59	2.02	3.18	0.64	2.19
ACTAGCAGGCCAAGTTTGCGTCACTCAAACAAAG	-0.42	-0.547	-0.38	-0.386	-0.402	-0.395	-0.346	-0.378	-0.74	-0.227
CCTCGGAGGACAGAAGGTGAGAGCTGTCCGCTTT	0.177	0.159	-0.939	-0.679	-0.923	-0.0914	-0.442	-0.325	-0.929	-0.465
TCGGACAGGTGAAGGTAACTCAGGTACGCAGTCG	0.451	1.52	0.174	0.636	-0.839	0.988	0.599	1.57	2.75	1.87
AGTCAAAGTTCAGGAGGAGGTAACGTAAAGCACG	4.22	3.87	1.6	2.24	0.773	3.67	5.03	5.22	2.38	3.98
TCGAGTAGGTTAAGGGCATTCAGAATGGCGTCGA	0.969	1.02	-0.302	0.27	-1.02	1.75	1.68	2.85	1.35	2.37
CCTAGTTGGTCAGGAGGTCACAGACCGGATATGA	4.08	3.46	1.53	3.38	0.251	4.41	3.79	4.28	1.81	3.37
GATGCAGGGTCAAGGCCAGAGTACGCGTATTGAT	6.64	3.82	-0.363	3.54	-0.254	5.74	5.22	4.93	1.79	3.61
CTGACTGGGGCAAAGGTTACCATACTCAGTACGA	1.83	1.87	-0.166	3.05	-0.352	6.09	11.3	9.42	9.13	10.2
CAAACTAGGTAACGAAAGGTCAAAGTCGAATGAC	4.96	7.4	6.74	6.41	2.26	5.8	6.82	6.42	3.66	5.76
CATACAGGGTCTGCTAGGCCAGAGTAGGGACGGC	-0.237	-0.31	-0.443	-0.834	-0.599	-0.452	0.152	-0.899	-0.808	-0.386
AGAATGAGGTTAAGATCAGGCAAACAGAATACAT	2.11	5.61	-0.312	2.82	-0.408	3.45	2.21	2.38	0.95	1.63
GGGACGAGGGCATTCGAGTTGATAGCATGGCGAT	1.09	1.84	-0.143	0.891	0.141	1.25	0.732	0.668	-0.43	0.0864
CGAACTAGGTCAAGGATAGTGAATCTCCGCACGC	3.06	1.9	0.0332	1.36	-0.0688	4.56	7.74	6.47	4.24	6.39
CAAACTAGGTCACGAAAGGTCAAAGTCGAATGAC	7.74	8.37	7.89	7.46	2.8	6.76	10.7	8.68	7.48	8.74
TCGAGTAGGTTAGGGACATTCAGAATGGCGTCGA	0.438	-0.314	-0.491	-0.146	-0.828	0.561	0.371	0.659	1.18	0.799
TGTCTAAGTTCAAAGGTAACGTAAGTATCCACAC	4.9	5.21	1.95	3.38	1.12	4.85	4.52	5.15	2.77	4.68
ATCGAAAGGTCGTGATGTGAGTATACAGAAAGGC	4.54	3.48	0.378	3.08	0.626	4.67	3.21	3.2	1.34	2.34
CGTCAAAGTACAAGGTAACGTAACAGAAAGCAGC	0.052	-0.143	-0.279	0.0117	-0.288	0.136	0.969	0.307	0.31	0.0776
